The campaign covered roughly 310,000 compounds. About 14,000 (4.5%) showed an effect of 50% or more. Effects have a minus sign here. The sample holds strong results, similar compounds and a random draw of the others, so the mix is not that of the screen.
Molecular target: human ether-à-go-go-related gene (hERG) potassium channel (human, UniProt Q12809)
Test: primary screen, population patch clamp on CHO cells stably expressing hERG; higher = less effect of the substance
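Note: peak tail current of the secondary pulse compared with the same well before compound.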

Sequence of human ether-à-go-go-related gene (hERG) potassium channel (Q12809 whole entry, looked up): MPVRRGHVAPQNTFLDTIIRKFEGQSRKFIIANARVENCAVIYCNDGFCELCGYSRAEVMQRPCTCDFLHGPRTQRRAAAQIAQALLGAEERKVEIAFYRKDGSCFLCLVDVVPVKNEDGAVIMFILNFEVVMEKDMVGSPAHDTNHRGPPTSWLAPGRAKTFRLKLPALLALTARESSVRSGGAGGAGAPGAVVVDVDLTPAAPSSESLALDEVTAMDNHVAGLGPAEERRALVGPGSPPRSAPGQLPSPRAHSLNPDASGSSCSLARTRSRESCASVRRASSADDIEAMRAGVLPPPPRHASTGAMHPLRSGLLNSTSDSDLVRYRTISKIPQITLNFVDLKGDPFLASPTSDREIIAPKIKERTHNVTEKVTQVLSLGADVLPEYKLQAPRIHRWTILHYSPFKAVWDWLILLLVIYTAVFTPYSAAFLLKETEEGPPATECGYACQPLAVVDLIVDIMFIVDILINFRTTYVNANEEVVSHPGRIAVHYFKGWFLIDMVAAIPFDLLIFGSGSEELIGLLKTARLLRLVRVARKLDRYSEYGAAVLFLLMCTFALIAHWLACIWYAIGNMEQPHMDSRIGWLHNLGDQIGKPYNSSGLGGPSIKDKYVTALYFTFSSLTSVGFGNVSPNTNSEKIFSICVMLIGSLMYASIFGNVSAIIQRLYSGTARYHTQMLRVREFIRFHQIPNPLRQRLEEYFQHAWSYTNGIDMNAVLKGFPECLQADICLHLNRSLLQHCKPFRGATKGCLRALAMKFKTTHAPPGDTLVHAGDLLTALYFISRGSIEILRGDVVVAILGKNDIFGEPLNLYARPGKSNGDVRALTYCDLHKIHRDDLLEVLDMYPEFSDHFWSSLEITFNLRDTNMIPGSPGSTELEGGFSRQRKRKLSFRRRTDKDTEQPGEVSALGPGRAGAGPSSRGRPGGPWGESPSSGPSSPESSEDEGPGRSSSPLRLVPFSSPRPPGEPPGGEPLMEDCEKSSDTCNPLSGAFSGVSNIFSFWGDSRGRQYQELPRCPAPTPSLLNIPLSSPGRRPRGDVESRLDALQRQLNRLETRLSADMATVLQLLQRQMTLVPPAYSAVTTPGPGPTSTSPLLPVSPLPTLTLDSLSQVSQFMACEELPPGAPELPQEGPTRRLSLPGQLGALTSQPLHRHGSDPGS

Compared with `Cl.O=C(COc1ccccc1F)NC1CCN(Cc2ccccc2)CC1`, `O=C(COc1ccc(Br)cc1F)NC1CCN(Cc2ccccc2)CC1` is lower in “hERG current change (%, negative = inhibition) at 10uM” value: -38.5% for the first, -74% for the second.

Compared with `O=C(COc1ccc(Br)cc1Cl)NC1CCN(Cc2ccccc2)CC1`, `Cc1ccc(Cl)c(OCC(=O)NC2CCN(Cc3ccccc3)CC2)c1` is lower in “hERG current change (%, negative = inhibition) at 10uM” value: -67.3% for the first, -115% for the second.

Compared with `O=C(COc1ccc(Br)cc1Cl)NC(=O)NC1CCCC1`, `O=C(COc1ccc(Br)cc1Cl)NC1CCCCC1` is higher in “hERG current change (%, negative = inhibition) at 10uM” value: -9.03% for the first, 9.84% for the second.

Compared with `Cc1cc(OCC(=O)NC2CCN(Cc3ccccc3)CC2)c2c(C)c(C)c(=O)oc2c1`, `Cc1ccc(Cl)c(OCC(=O)Nc2ccccc2C(=O)NC2CC2)c1` is higher in “hERG current change (%, negative = inhibition) at 10uM” value: -22.4% for the first, 3.5% for the second.

First: O=C(COc1ccccc1F)NC1CC1
Second: CC(C)COC(=O)Nc1ccccc1C(=O)N1CCOCC1
The “hERG current change (%, negative = inhibition) at 10uM” value of the first is lower: 0.681% for the first, 9.75% for the second.

Compared with `COc1ccc(C(=O)N(C)c2ccccc2C(=O)NCCc2ccccc2)cc1`, `C=CCNC(=O)c1cnn(-c2ccccc2)c1-c1ccccc1` is higher in “hERG current change (%, negative = inhibition) at 10uM” value: -20.2% for the first, 10.4% for the second.

Compared with `O=C(CCCn1c(=O)c2ccccc2n(Cc2ccccc2)c1=O)NCc1ccco1`, `O=C(Cn1ncc2c3ccccc3n(Cc3ccccc3)c2c1=O)NCCCN1CCOCC1` is lower in “hERG current change (%, negative = inhibition) at 10uM” value: -7.47% for the first, -45.2% for the second.

First: CNC(=O)c1c(C)nn(-c2ccc(F)c(Cl)c2)c1-c1cc(C)on1
Second: Cc1cc(C)cc(SCc2noc(C(=O)NC(C)C)c2C(=O)O)c1
The “hERG current change (%, negative = inhibition) at 10uM” value of the first is lower: 4.71% for the first, 33.6% for the second.

Going from `Cc1ccc(CC(=O)Nc2ccc(S(=O)(=O)Nc3nccc(C)n3)cc2)cc1` to `COCC(=O)Nc1ccc(S(=O)(=O)Nc2ccccn2)cc1`, the “hERG current change (%, negative = inhibition) at 10uM” value rises from 1.2% to 17.8%.

Compared with `CCCCC(NC(C)=O)c1nc2ccccc2[nH]1` (centres unmarked), `CCCCNC(=O)c1cc2c(=O)n3cccc(C)c3nc2s1` is lower in “hERG current change (%, negative = inhibition) at 10uM” value: 23.1% for the first, 7.96% for the second.

Compared with `C=C[C@@H]1C2=CCOC(=O)C2=CO[C@H]1O[C@@H]1O[C@H](CO)[C@@H](O)[C@H](O)[C@H]1O`, `O=C(COC(=O)C1=COCCO1)Nc1cccc(S(=O)(=O)N2CCOCC2)c1` is lower in “hERG current change (%, negative = inhibition) at 10uM” value: 20.1% for the first, 10.8% for the second.

First: N#CCCN1CCN(S(=O)(=O)c2ccc(S(=O)(=O)N3CCCC3)cc2)CC1
Second: C=CCn1cc(C(=O)NCC2CCCO2)c(=O)c2cc(S(=O)(=O)N3CCCCCC3)ccc21 (centres unmarked)
The “hERG current change (%, negative = inhibition) at 10uM” value of the first is higher: 4.66% for the first, -48.1% for the second.

Going from `COc1ccc(S(=O)(=O)NCc2ccccn2)c(C)c1C` to `Cc1ccc(S(=O)(=O)NCCOc2cc(C)ccc2C)cc1`, the “hERG current change (%, negative = inhibition) at 10uM” value falls from 0.26% to -6.41%.

Going from `N#CCc1c(C#N)c(N)nc(N2CCCC(CO)C2)c1C#N` (centres unmarked) to `COc1cc(C2=NOC(C(=O)NC3CCCCC3)C2)cc(OC)c1OC` (centres unmarked), the “hERG current change (%, negative = inhibition) at 10uM” value falls from 1.82% to -8.08%.

Compared with `Cc1cc(C)c(Cn2c3ccccc3c3cnn(CC(=O)NCCN4CCOCC4)c(=O)c32)c(C)c1`, `Cc1ccc(C)c(Cn2c3ccccc3c3cnn(CC(=O)NCCN4CCOCC4)c(=O)c32)c1` is lower in “hERG current change (%, negative = inhibition) at 10uM” value: 2.31% for the first, -45% for the second.

Going from `O=C(Cn1ncc2c3ccccc3n(Cc3ccccc3F)c2c1=O)NCCN1CCOCC1` to `O=C(Cn1ncc2c3ccccc3n(Cc3ccccc3)c2c1=O)NCCN1CCOCC1`, the “hERG current change (%, negative = inhibition) at 10uM” value falls from -55.2% to -57%.

Compared with `Cc1ccccc1Cn1c2ccccc2c2cnn(CC(=O)NCCCN3CCOCC3)c(=O)c21`, `COc1cccc(NC(=S)N(CCCN2CCOCC2)Cc2cn(C)c3ccccc23)c1` is higher in “hERG current change (%, negative = inhibition) at 10uM” value: -18.6% for the first, -10.7% for the second.

First: CCC(=O)/C=C1/Sc2ccc(OC)cc2N1CC
Second: COc1cccc(NC(=S)N(CCN(C)C)Cc2cccs2)c1
The “hERG current change (%, negative = inhibition) at 10uM” value of the first is higher: -4.45% for the first, -10.5% for the second.

First: COc1ccc(-c2c(NC(=O)c3ccco3)oc3ccc(Cl)cc3c2=O)cc1
Second: COc1cc(/C=N/Nc2cccc(C)c2)ccc1OC(=O)c1ccco1
The “hERG current change (%, negative = inhibition) at 10uM” value of the first is lower: 19.7% for the first, 23.4% for the second.

Compared with `O=c1ccn(Cc2ccc(F)cc2)c2ccnc(C(F)(F)F)c12`, `CCNC(=O)c1cc2c(=O)n3cccc(C)c3nc2n(Cc2ccc(C)cc2)c1=N` is lower in “hERG current change (%, negative = inhibition) at 10uM” value: -25.9% for the first, -88% for the second.

First: CCN(CC)S(=O)(=O)c1ccc(N2CCCC2)c(NC(=O)C2=COCCO2)c1
Second: CCC1CCCCN1C(=S)Nc1cccc(S(=O)(=O)N(C)C)c1 (centres unmarked)
The “hERG current change (%, negative = inhibition) at 10uM” value of the first is lower: -40% for the first, -6.73% for the second.

Going from `COC(=O)Cn1cc(/C=C/c2cc[n+](C)cc2)c2ccccc21.[I-]` to `CCn1cc(/C=C/c2cc[n+](C)cc2)c2ccccc21.[I-]`, the “hERG current change (%, negative = inhibition) at 10uM” value falls from 5.7% to -56.1%.

Compared with `CCn1c(/C=C/c2cc[n+](C)cc2)nc2ccccc21.[I-]`, `CCCCNC(=O)c1cc2c(=O)n3cccc(C)c3nc2n(Cc2ccccc2)c1=N` is lower in “hERG current change (%, negative = inhibition) at 10uM” value: 15% for the first, -77.6% for the second.

Going from `CN(C)c1ccc(-c2nc3cc(N)ccc3o2)cc1` to `Nc1ccc(-c2ccc(N)c(C(=O)O)c2)cc1C(=O)O`, the “hERG current change (%, negative = inhibition) at 10uM” value rises from 6.31% to 7.74%.

Going from `Cc1cccn2c(=O)c3cc(C(=O)N4COCC4(C)C)n(Cc4ccccc4)c3nc12` to `COC(=O)C1CCN(C(=O)c2cc3c(=O)n4cccc(C)c4nc3n2Cc2ccccc2)CC1`, the “hERG current change (%, negative = inhibition) at 10uM” value rises from 1.23% to 13.2%.

Compared with `CCCCNC(=O)c1cc2c(=O)n3cccc(C)c3nc2n(Cc2ccncc2)c1=N`, `COCCNC(=O)c1cc2c(=O)n3cccc(C)c3nc2n(Cc2ccncc2)c1=N` is higher in “hERG current change (%, negative = inhibition) at 10uM” value: -75.1% for the first, -70% for the second.

First: COCCNC(=O)c1cc2c(=O)n3cccc(C)c3nc2n1C
Second: Cc1cccn2c(=O)c3cc(C(=O)NC(C)C)c(=N)n(Cc4ccncc4)c3nc12
The “hERG current change (%, negative = inhibition) at 10uM” value of the first is higher: 11.7% for the first, -72.4% for the second.

Compared with `CCc1cc2c(NC(Cc3c[nH]c4ccccc34)C(=O)O)nc(C)nc2s1` (centres unmarked), `CC(=O)Nc1ccc2c(c1)C(=O)N(c1cccc3ccccc13)C2=O` is lower in “hERG current change (%, negative = inhibition) at 10uM” value: 31.3% for the first, -9.32% for the second.

First: Cc1c(NC(=O)CSc2n[nH]c(-c3ccccc3)n2)c(=O)n(-c2ccccc2)n1C
Second: Cn1c(Cn2nnc3ccccc32)nnc1SCC(=O)N1c2ccccc2Sc2ccccc21
The “hERG current change (%, negative = inhibition) at 10uM” value of the first is higher: 3.93% for the first, -22.1% for the second.

First: CC1=C(C(=O)Nc2ccc(C(=O)NCCCN3CCCCC3)cc2)SCCO1
Second: COc1ccc(NC(=S)N(CCCN2CCCCC2)Cc2cccs2)cc1
The “hERG current change (%, negative = inhibition) at 10uM” value of the first is higher: -24.8% for the first, -61% for the second.

First: CN(N)N=Nc1nc2c([nH]1)c(=O)n(C)c(=O)n2C
Second: CC(OC(=O)Cn1cnc2c1c(=O)n(C)c(=O)n2C)C(=O)NC1CCCCC1C (centres unmarked)
The “hERG current change (%, negative = inhibition) at 10uM” value of the first is lower: 0.0258% for the first, 15.4% for the second.

Going from `Cc1ccc(NCc2nnc(SCC(=O)Nc3nnc(C)s3)n2C)cc1` to `COc1ccc(NC(=S)N(CCN(C)C)Cc2cccs2)cc1`, the “hERG current change (%, negative = inhibition) at 10uM” value falls from -1.72% to -33.9%.

First: Cc1ccc(S(=O)(=O)c2cc3c(=O)n4cccc(C)c4nc3n(Cc3ccncc3)c2=N)cc1
Second: Cc1cc(C)[n+](-c2ccc(Oc3ccccc3)c(S(=O)(=O)[O-])c2)[nH]1
The “hERG current change (%, negative = inhibition) at 10uM” value of the first is lower: -40.8% for the first, 13.6% for the second.

Compared with `COc1ccc(NC(=S)N(CCCN2CCCC2)Cc2cccs2)cc1`, `COc1ccc(NC(=S)N(CCCN2CCC(C)CC2)Cc2cccs2)cc1` is lower in “hERG current change (%, negative = inhibition) at 10uM” value: -48% for the first, -68.2% for the second.

Going from `COc1ccc(NC(=S)N(CCCN2CCN(C)CC2)Cc2cccs2)cc1` to `COc1cccc(NC(=S)N(CCCN2CCC(C)CC2)Cc2cccs2)c1`, the “hERG current change (%, negative = inhibition) at 10uM” value falls from -53.4% to -59.2%.

First: COc1ccc(NC(=S)N(CCCN2CCOCC2)Cc2cn(C)c3ccccc23)cc1
Second: COc1ccc(NC(=S)N(CCCN2CCCC2)Cc2cccn2Cc2ccc(Cl)cc2)cc1Cl
The “hERG current change (%, negative = inhibition) at 10uM” value of the first is lower: -16.8% for the first, -6.98% for the second.

Compared with `CCCCN(C(=O)c1ccc(-c2ccc(Cl)cc2)o1)c1c(N)n(CCC)c(=O)[nH]c1=O`, `COc1ccc(NP(=O)(Oc2ccc(Cl)cc2)Oc2ccc(Cl)cc2)cc1OC` is lower in “hERG current change (%, negative = inhibition) at 10uM” value: 0.856% for the first, -16.6% for the second.

Compared with `O=C(NC1CCCC1)C(c1cccs1)N(Cc1ccco1)C(=O)Cn1nnc(-c2cccs2)n1` (centres unmarked), `COc1ccc(NC(=S)N(CCCN2CCC(C)CC2)Cc2cccs2)cc1Cl` is lower in “hERG current change (%, negative = inhibition) at 10uM” value: 2.45% for the first, -73.1% for the second.

First: CCOP(=S)(OCC)Oc1cc(C)oc(=O)c1Cl
Second: COc1ccc(NC(=S)NCCN2CCC(C)CC2)cc1Cl
The “hERG current change (%, negative = inhibition) at 10uM” value of the first is higher: 19.6% for the first, -30.5% for the second.

Going from `O=C(OC1CCOC1=O)c1cncc(Br)c1` (centres unmarked) to `O=C(OCCN=C1NS(=O)(=O)c2ccccc21)c1ccncc1`, the “hERG current change (%, negative = inhibition) at 10uM” value rises from -15.7% to -1.44%.

Going from `CC(=O)NC12CC3CC(C1)CC(C(=O)Nc1nccs1)(C3)C2` to `COc1ccc(NS(=O)(=O)c2cccc(C(=O)NCC3(N4CCCCC4)CCCCC3)c2)cc1`, the “hERG current change (%, negative = inhibition) at 10uM” value falls from 6.58% to -55.4%.

First: CCC(c1nnnn1C1CCCCC1)N1CCN(C(=O)c2ccco2)CC1.Cl (centres unmarked)
Second: COc1ccc(NS(=O)(=O)c2cccc(C(=O)N3CCCCCCC3)c2)cc1
The “hERG current change (%, negative = inhibition) at 10uM” value of the first is higher: -11.4% for the first, -28.9% for the second.

Compared with `C/C(=N\NC(=O)Cn1cc([N+](=O)[O-])cn1)c1ccc(O)cc1`, `COc1ccc(NS(=O)(=O)c2cccc(C(=O)NCC3(N4CCOCC4)CCCCC3)c2)cc1` is lower in “hERG current change (%, negative = inhibition) at 10uM” value: -5.56% for the first, -36.7% for the second.

Compared with `O=C(NCC1(N2CCCCC2)CCCCC1)c1cccc(S(=O)(=O)Nc2ccc(F)cc2)c1`, `O=C(NCC1(N2CCOCC2)CCCCC1)c1cccc(S(=O)(=O)Nc2ccc(F)cc2)c1` is higher in “hERG current change (%, negative = inhibition) at 10uM” value: -64% for the first, -44.1% for the second.

With `O=C(c1cccc(S(=O)(=O)Nc2ccc(F)cc2)c1)N1CCCC1` the “hERG current change (%, negative = inhibition) at 10uM” value was -3.1%.
